# Source: the supplement of paper PMC12669032
# Values without a mark were called inactive.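 The calls were made as follows: active = AUC reduced over 20% with Padj below 0.05 in at least 2 of 3 replicates; inactive = otherwise.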
# Tested on: Bifidobacterium longum subsp. longum
# Assay: growth AUC relative to DMSO control (median of replicates) (fraction); higher = more growth (less inhibition), active = hit call of the paper
# Conditions: 20 µM; 24 h
# In short: (§1)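 Three biological replicates, each grown on a separate day, were combined as a median for every value. In each, a gut bacterial monoculture in mGAM started at OD600 0.05 and grew anaerobically at 37 °C with 20 µM compound (1% DMSO), with OD600 read hourly over 24 h. Area under the growth curve was normalised against the plate median of solvent-only wells, or against row and column medians on the industrial chemical plate, after the minimum OD was set to 0.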
row,SMILES,growth AUC
1,CC(C)c1cccc2c(=O)c3ccccc3sc12,1.06
2,CP(=O)(O)CCC(=O)O,1.03
3,ClC(COCC(Cl)C(Cl)(Cl)Cl)C(Cl)(Cl)Cl (stereo not drawn),0.967
4,CCc1cccc(C)c1N(C(=O)CS(=O)(=O)[O-])C(C)COC.[Na+] (stereo not drawn),0.954
5,COCC(=O)N(c1c(C)cccc1C(=O)O)C(C)C(=O)O (stereo not drawn),0.907
6,COC(=O)C(C)Oc1ccc(Oc2ccc(C(F)(F)F)cn2)cc1 (stereo not drawn),1.02
7,O=S(Cc1ccc(Cl)cc1)c1ccc(Cl)cc1 (stereo not drawn),1.05
8,O=C(O)c1ccc(Cl)cc1Cl,0.699
9,Nc1ccc(S(=O)(=O)Nc2cnc3ccccc3n2)cc1,1.12
10,COC(=O)c1ccc(CNS(C)(=O)=O)cc1S(=O)(=O)NC(=O)Nc1nc(OC)cc(OC)n1,0.917
11,CC(C)(NC(=O)NCc1ccccc1Cl)c1ccccc1,1.08
12,CCC(C)Nc1nc(N)nc(Cl)n1 (stereo not drawn),1.03
13,Cc1cccc(C)c1N(C(=O)CCl)C1CCOC1=O (stereo not drawn),1.04
14,CC(C)(NC(=O)C(Br)C(C)(C)C)c1ccccc1 (stereo not drawn),0.84
15,O=C(O)Cc1cccc2ccccc12,1.03
16,NC(Cn1cncn1)C(=O)O (stereo not drawn),0.966
17,CCc1nc2ncnn2c(N)c1CCCCCC(=O)O.Cl,0.963
18,Cn1cc(C(=O)Nc2ccccc2-c2cc(F)c(F)c(F)c2)c(C(F)F)n1,0.919
19,NC(=O)Cc1cccc2ccccc12,0.977
20,CC(C)c1ccccc1,0.947

row,SMILES,growth AUC
1,CCCCCCCCSCCO,1.04
2,CN(C)C(=O)Nc1ccc(Cl)c(Cl)c1,1.09
3,c1ccc(Nc2ccccc2)cc1,0.953
4,CC1=C(C(=O)Nc2ccccc2)CCCO1,1.15
5,CCOC(=O)C(C)Oc1ccc(Oc2nc3ccc(Cl)cc3o2)cc1 (racemic),0.989
6,O.O=C(Nc1ccc([N+](=O)[O-])cc1Cl)c1cc(Cl)ccc1O,0.0965 (active)
7,CN(C)C(N)=O,0.973
8,COC(=O)c1c(Cl)nn(C)c1S(=O)(=O)NC(=O)Nc1nc(OC)cc(OC)n1,1.06
9,N#Cc1ccccc1NC(=O)c1snc(Cl)c1Cl,0.9
10,COCC(=O)N(c1c(C)cccc1C)C(C)C(=O)O (stereo not drawn),0.951
11,COCCN(C(=O)CO)c1c(C)cccc1C(=O)O,1.06
12,CNC(=O)Nc1nc2ccccc2s1,0.955
13,O=C(O)COc1ccc(Cl)c2cccnc12,0.99
14,CC(C)([CH2][Sn]([CH2]C(C)(C)c1ccccc1)([CH2]C(C)(C)c1ccccc1)[O][Sn]([CH2]C(C)(C)c1ccccc1)([CH2]C(C)(C)c1ccccc1)[CH2]C(C)(C)c1ccccc1)c1ccccc1,1.02
15,CN(C)C(=O)Nc1ccc(Oc2ccc(Cl)cc2)cc1,0.991
16,CCc1ccc(O)cc1,1.01
17,Cc1nn(C)c(F)c1C(=O)Nc1ccccc1C(C)CC(C)C (stereo not drawn),0.992
18,CCc1cccc(C)c1NC(=O)C(=O)O,1.02
19,CCCCC(CC)COC(=O)COc1ccc(Cl)cc1C (stereo not drawn),0.986

# Tested on: Clostridium difficile
# Assay: as above
# Conditions: 20 µM; 24 h
# In short: as §1
row,SMILES,growth AUC
1,CC(C)c1cccc2c(=O)c3ccccc3sc12,0.895
2,CP(=O)(O)CCC(=O)O,1.04
3,ClC(COCC(Cl)C(Cl)(Cl)Cl)C(Cl)(Cl)Cl (stereo not drawn),1.02
4,CCc1cccc(C)c1N(C(=O)CS(=O)(=O)[O-])C(C)COC.[Na+] (stereo not drawn),0.991
5,COCC(=O)N(c1c(C)cccc1C(=O)O)C(C)C(=O)O (stereo not drawn),1.04
6,COC(=O)C(C)Oc1ccc(Oc2ccc(C(F)(F)F)cn2)cc1 (stereo not drawn),1.01
7,O=S(Cc1ccc(Cl)cc1)c1ccc(Cl)cc1 (stereo not drawn),0.977
8,O=C(O)c1ccc(Cl)cc1Cl,0.997
9,Nc1ccc(S(=O)(=O)Nc2cnc3ccccc3n2)cc1,0.975
10,COC(=O)c1ccc(CNS(C)(=O)=O)cc1S(=O)(=O)NC(=O)Nc1nc(OC)cc(OC)n1,1.02
11,CC(C)(NC(=O)NCc1ccccc1Cl)c1ccccc1,1.01
12,CCC(C)Nc1nc(N)nc(Cl)n1 (stereo not drawn),0.974
13,Cc1cccc(C)c1N(C(=O)CCl)C1CCOC1=O (stereo not drawn),0.966
14,CC(C)(NC(=O)C(Br)C(C)(C)C)c1ccccc1 (stereo not drawn),1.01
15,O=C(O)Cc1cccc2ccccc12,0.994
16,NC(Cn1cncn1)C(=O)O (stereo not drawn),0.981
17,CCc1nc2ncnn2c(N)c1CCCCCC(=O)O.Cl,1.01
18,Cn1cc(C(=O)Nc2ccccc2-c2cc(F)c(F)c(F)c2)c(C(F)F)n1,0.98
19,NC(=O)Cc1cccc2ccccc12,1.01
20,CC(C)c1ccccc1,1.02

row,SMILES,growth AUC
1,CCCCCCCCSCCO,0.983
2,CN(C)C(=O)Nc1ccc(Cl)c(Cl)c1,0.965
3,c1ccc(Nc2ccccc2)cc1,0.999
4,CC1=C(C(=O)Nc2ccccc2)CCCO1,1.01
5,CCOC(=O)C(C)Oc1ccc(Oc2nc3ccc(Cl)cc3o2)cc1 (racemic),1.01
6,O.O=C(Nc1ccc([N+](=O)[O-])cc1Cl)c1cc(Cl)ccc1O,0.328 (active)
7,CN(C)C(N)=O,1.03
8,COC(=O)c1c(Cl)nn(C)c1S(=O)(=O)NC(=O)Nc1nc(OC)cc(OC)n1,1
9,N#Cc1ccccc1NC(=O)c1snc(Cl)c1Cl,0.944
10,COCC(=O)N(c1c(C)cccc1C)C(C)C(=O)O (stereo not drawn),0.95
11,COCCN(C(=O)CO)c1c(C)cccc1C(=O)O,0.94
12,CNC(=O)Nc1nc2ccccc2s1,0.969
13,O=C(O)COc1ccc(Cl)c2cccnc12,0.954
14,CC(C)([CH2][Sn]([CH2]C(C)(C)c1ccccc1)([CH2]C(C)(C)c1ccccc1)[O][Sn]([CH2]C(C)(C)c1ccccc1)([CH2]C(C)(C)c1ccccc1)[CH2]C(C)(C)c1ccccc1)c1ccccc1,0.956
15,CN(C)C(=O)Nc1ccc(Oc2ccc(Cl)cc2)cc1,0.96
16,CCc1ccc(O)cc1,0.957
17,Cc1nn(C)c(F)c1C(=O)Nc1ccccc1C(C)CC(C)C (stereo not drawn),0.982
18,CCc1cccc(C)c1NC(=O)C(=O)O,0.972
19,CCCCC(CC)COC(=O)COc1ccc(Cl)cc1C (stereo not drawn),0.979
